# In the library only some 6% were active in any assay of this set; here they are far more common.
# VDR inh: blocks the human vitamin D receptor; hit rate 0.93% among 400,000; Potency, µM, without a hit: max response, negative = inhibition, hits mostly inhibitors; P11473; VDR-SRC2-3 peptide fluorescence polarization, 2 h
#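 Measured by FP: displacement of SRC2-3 coactivator peptide from VDR by library compounds, following a two-hour ambient incubation.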
# Tau fluor cs: counter-screen for tau fibril formation inhibitors; hit rate 0.93% among 280,000; Potency, µM (top dose mostly 57.7 µM), for inactives: top-dose activity change, negative = decrease; tau K18 P301L Alexa594 fluorescence, heparin fibrillization; AID 1463; also: nearly all actives have a fitted effect of over 55% in size
#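 Human K18 P301L tau (15 uM unlabeled plus 0.24 uM Alexa 594-labeled, final) in 100 mM sodium acetate pH 7 was mixed with compound and 20 uM heparin and incubated 6 hr at 37 C.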
# Sfp inh: blocks B. subtilis Sfp PPTase activity. Q9F4F7. Biochemical Sfp PPTase activity, qHTS. Potency, µM, for the others: largest response in the series, negative = inhibition, usual class: inhibitors. hit rate 3.5% among 310,000;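 also: the enzyme is Sfp with the accession as filed and its product quenches rhodamine fluorescence; 0% = enzyme reaction without inhibitor and -100% = no enzyme wells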
#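 With Hepes-Na pH 7.6 buffer containing 10 mM MgCl2, Sfp (15 nM) modified BHQ-2-YbbR (12.5 uM) using rhodamine-CoA (5 uM). Two reads 30 minutes apart at 525/598 nm yielded each well's rate.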
# PLK1 PBD inh: inhibitors of human PLK1 polo-box domain binding. AID 720504. Potency, µM, for the others: max response, negative = inhibition, usual class: inhibitors. hit rate 2.8% among 360,000. Plk1 PBD binding of FITC phosphopeptide, fluorescence polarization; also: series mostly up to about 57 µM; nearly all actives have a fitted effect of over 65% in size
# Target sequence (P53350 whole entry, looked up, the tested form may be a part): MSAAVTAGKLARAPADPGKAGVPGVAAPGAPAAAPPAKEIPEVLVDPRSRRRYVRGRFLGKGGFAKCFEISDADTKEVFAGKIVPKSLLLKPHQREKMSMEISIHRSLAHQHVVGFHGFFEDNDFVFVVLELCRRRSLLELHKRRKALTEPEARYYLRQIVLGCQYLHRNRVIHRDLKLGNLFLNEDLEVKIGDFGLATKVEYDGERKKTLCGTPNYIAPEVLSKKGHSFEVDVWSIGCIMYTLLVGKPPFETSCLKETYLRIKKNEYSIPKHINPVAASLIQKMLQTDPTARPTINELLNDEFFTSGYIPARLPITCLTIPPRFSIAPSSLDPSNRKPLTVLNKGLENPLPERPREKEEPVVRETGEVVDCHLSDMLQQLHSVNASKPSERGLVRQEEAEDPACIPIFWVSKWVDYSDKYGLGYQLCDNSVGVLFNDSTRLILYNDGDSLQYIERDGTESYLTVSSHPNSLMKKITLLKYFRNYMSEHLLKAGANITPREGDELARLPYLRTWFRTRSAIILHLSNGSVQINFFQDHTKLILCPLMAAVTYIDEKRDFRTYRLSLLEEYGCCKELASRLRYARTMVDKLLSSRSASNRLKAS
# Tau FP inhib: tau fibrillization inhibition (FP); P10636; K18 P301L tau heparin fibrillization, Alexa594 FP, 6 h; Potency, µM (series often up to 57.7 µM), without a hit: top-dose activity, negative = inhibition, most hits filed as inhibitors; hit rate 0.39% among 280,000; also: nearly all actives have a fitted effect of over 55% in size
# Target sequence (P10636 561-689 P618L limits assumed): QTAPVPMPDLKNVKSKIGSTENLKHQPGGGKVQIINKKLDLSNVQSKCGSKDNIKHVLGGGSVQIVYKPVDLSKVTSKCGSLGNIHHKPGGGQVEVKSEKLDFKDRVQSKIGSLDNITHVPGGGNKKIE
#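 Quantitative HTS format: compounds meet 15 uM recombinant K18 P301L tau and Alexa 594-tau tracer in 100 mM sodium acetate pH 7; 20 uM heparin triggers fibrillization at 37 C over 6 hr; FP gives the signal.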
# Tau ThT inhib: tau fibrillization inhibition (ThT binding); hit rate 2.1% among 270,000; recombinant tau K18 P301L (four-repeat tau fragment), heparin-induced fibrillization, ThT fluorescence; Potency, µM (titrated, usually from 57.4 µM), for inactives: at the highest dose activity, negative = inhibition, actives largely listed as inhibitors; also: nearly all actives have a fitted effect of over 55% in size
#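 Aggregation was driven by heparin (20 uM final) acting on recombinant tau […] bearing P301L in 100 mM sodium acetate pH 7; fibrils were detected with Thioflavin T.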
# * marks the source's active call; other numbers are inactive results; u = inconclusive; x = not tested or not shown; [ ] = another dose, or the depositor's remark. Calls follow the shape of the dose curve; as a rule, active = well fitted curve in the direction sought with a large enough effect; inconclusive = small, poorly fitted or top-dose-only effect, or another doubt; inactive = no such curve, though single readings can be large; an effect the other way counts as inactive or inconclusive. Unless noted, % is scaled to controls: 0 for no effect and ±100 for the full control effect; potency is read from the fitted curve at half-maximal effect.
SMILES,VDR inh,Tau fluor cs,Sfp inh,PLK1 PBD inh,Tau FP inhib,Tau ThT inhib
CC(C)n1c(=O)[nH]c2ccccc21,7.5%,1.2%,5.9%,-5.7%,4.0%,-5.3%
O=C(CCCCn1c(=O)c2ccccc2n(CC(=O)Nc2ccccc2)c1=O)NCc1ccccc1Cl,9.2%,-3.0%,x,x,-14.6%,u
CN(C)c1ccc(N/C=C/C(=O)C(C)(C)C)cc1,15.8µM*,u,50.1µM*,-2.9%,u,15.8µM*
CC1(C)CC(=O)C(=Cc2cn(-c3ccccc3)nc2-c2ccc(Cl)cc2)C(=O)C1,u,5.0%,89.1µM*,1.19µM*,-2.3%,3.1%
Cc1ccc(C(=O)NC(=S)NNC(=O)COc2ccc([N+](=O)[O-])cc2)cc1,-17.3%,x,70.8µM*,u,x,x
CCOc1cc(C(=O)NCc2ccc3c(c2)CCN3C(=O)CC)cc(OCC)c1OCC,4.1%,-5.3%,x,x,8.6%,-2.3%
COc1ccccc1C(=O)N1CCC(N2CCN(c3ccccc3OC)CC2)CC1,2.5%,-15.8%,89.1µM*,6.2%,-4.5%,-17.9%
Cc1ccc(C(=O)N/C(=C/c2ccco2)C(=O)N2CCC(C)CC2)cc1,-12.2%,x,56.2µM*,-4.3%,x,x
CC1=C(C(=O)Nc2ccccc2F)C(c2cccs2)C2=C(CCCC2=O)N1 (stereo not drawn),u,-4.9%,13.9%,23.8µM*,1.6%,-5.7%
COc1ccc(CCNC(=O)c2cccc(Nc3nc4ccccc4nc3-n3nc(C)cc3C)c2)cc1OC,0.4%,u,x,x,-11.7%,0.9%
Cc1cnc(CNc2ncncc2-c2cccc(C#N)c2)cn1,-26.0%,x,u,x,x,x
COc1cccc(C(=O)NCC2CCCN(C(=O)Cc3cccc(C)c3)C2)c1OC (stereo not drawn),x,x,x,-2.2%,x,x
Cc1ccc2nc(/C(C#N)=C/c3ccc(O)c(O)c3)[nH]c2c1,u,x,-25.2%,u,x,x
S=c1[nH]nc(-c2cc(-c3ccccc3)n[nH]2)n1/N=C/C(Br)=C/c1ccccc1,-21.2%,u,u,u,u,17.8µM*
Cn1[nH]c2c(c1=O)[C@H](c1ccc(F)cc1)O[C@H](CCc1ccccc1)C2,x,x,x,18.9µM*,x,x
O=C(CSc1nc(-c2ccccc2)cc(=O)[nH]1)N1CCc2ccccc21,u,3.5%,10.4%,2.99µM*,1.4%,-4.6%
CSc1ccc(CN2CCC(n3nccc3NC(=O)c3ccccc3C)CC2)cc1,-21.3%,x,12.9%,29.9µM*,x,x
Cc1cc2cc(C=O)c(Cl)nc2cc1C,-4.4%,-3.9%,31.6µM*,-9.1%,3.1%,-3.8%
CCc1ccc(OCCn2c(CCNC(=O)C3CCCCC3)nc3ccccc32)cc1,-18.4%,x,x,x,x,x
COc1ccc(CN(C)C(=O)Cn2cc(C)c(=O)[nH]c2=O)cc1OC,-27.4%,x,x,26.7µM*,x,x
O=C(O)/C=C\C(=O)Nc1ccc(N2CCN(c3ccc(F)cc3)CC2)cc1,11.3%,u,u,-7.2%,-16.0%,5.62µM*
O=C(O)c1cccc(-n2c(O)c(C=C3N=c4ccccc4=N3)sc2=S)c1,-11.9%,u,4.1%,-27.5%,1.0%,u
NCCCC[C@H]1NC(=O)[C@H](CCC(=O)O)NC(=O)c2cc([N+](=O)[O-])cc(I)c2OCC[C@@H](C(N)=O)NC1=O,u,3.9%,5.3%,7.52µM*,5.1%,-0.3%
COCCNC(=S)N(CCc1c(C)[nH]c2ccccc12)Cc1ccco1,-16.3%,u,17.3%,9.2%,u,-13.2%
CC(CNC(=O)Cc1ccc(NC(=O)N2CCSc3ncccc32)cc1)c1ccccc1 (stereo not drawn),4.5%,-7.7%,x,x,-6.7%,-2.6%
SMILES,VDR inh,Tau fluor cs,Sfp inh,PLK1 PBD inh,Tau FP inhib,Tau ThT inhib
Cc1cc(C)nc(NN=CC2=C(N3CCOCC3)/C(=C/c3ccc(Cl)cc3)CC2)n1,u,x,x,-2.5%,x,x
Cc1nnc(N2C(=O)C(O)=C(C(=O)c3ccco3)C2c2ccc(C(C)C)cc2)s1 (stereo not drawn),u,13.4%,56.2µM*,-20.1%,5.3%,0.8%
Cc1ccccc1/C=C1\SC(=S)N(/N=C/c2cc([N+](=O)[O-])ccc2O)C1=O,-16.4%,u,-13.6%,u,-12.9%,25.1µM*
Cn1c(/C=C/c2ccc(Br)cc2)c([N+](=O)[O-])c(=O)n(C)c1=O,50.1µM*,x,-14.0%,-7.4%,x,x
Cc1ccc(C2=CC(c3ccccc3F)n3c(nc4ccccc43)N2)cc1C (stereo not drawn),-11.0%,-12.7%,x,x,1.5%,u
CCCCN(C)CC(O)Cn1cc(/C=C/C(=O)c2ccc(C)cc2)c2ccccc21 (stereo not drawn),-0.1%,u,u,-3.3%,-4.1%,14.1µM*
CCCC(=O)N1CCc2cc(OC)c(OC)cc2C1c1cc2cc3c(cc2[nH]c1=O)OCO3 (stereo not drawn),-13.9%,x,x,0.6%,x,x
CCOc1ccccc1NC(=O)C(CC(C)C)NS(=O)(=O)c1ccc2c(c1)CCN2C(C)=O (stereo not drawn),-0.3%,-18.3%,x,x,-6.2%,-11.8%
COc1ccc2noc3c2c1C(=O)c1ccccc1-3,u,x,x,0.377µM*,x,x
CCc1ccc(C2=NN(C(C)=O)C(c3ccco3)C2)cc1 (stereo not drawn),-20.4%,-12.2%,25.1µM*,1.9%,8.8%,u
O=C(Cc1cc(=O)[nH][nH]1)N/N=C/c1c(F)cccc1Cl,-5.0%,-16.6%,15.8%,-1.6%,u,u
COc1cc(-c2ccc(N=Nc3ccc4c(S(=O)(=O)O)cc(S(=O)(=O)O)c(N)c4c3O)c(OC)c2)ccc1N=Nc1ccc2c(S(=O)(=O)O)cc(S(=O)(=O)O)c(N)c2c1O,u,1µM*[quencher],3.98µM*,x,2.82µM*,1.58µM*
O=C(O)c1ccc(-n2c(O)c(C=C3N=c4ccccc4=N3)sc2=S)cc1,8.1%,u,-0.5%,u,3.5%,17.8µM*
COc1ccc(NS(=O)(=O)c2ccc(N3CCCC3)c(NC(=S)Nc3cccc(S(=O)(=O)N(C)C)c3)c2)cc1,x,u,3.98µM*,x,u,25.1µM*
C#CCOCCOCCOCCNc1nc(N2CCN(C(=O)[C@H](Cc3cc4ccccc4[nH]3)n3cc([C@@H](N)Cc4ccc(O)cc4)nn3)CC2)nc(N2CCN(C(=O)[C@H](Cc3cc4ccccc4[nH]3)n3cc([C@@H](N)CC(C)C)nn3)CC2)n1,38.2%,-5.1%,56.2µM*,-9.5%,-7.3%,u
CCC(=O)/C=C1/Sc2ccc(OC)cc2N1CC,0.0%,-5.9%,-11.4%,u,-4.6%,u
CCOc1cc(/C=N/NC(=O)COc2ccc(C)cc2)ccc1OC(=O)c1cccs1,6.1%,u,12.1%,-3.3%,-14.9%,u
O=C(NCCc1ccc(Cl)cc1)c1cc(-c2ccccn2)nc2ccccc12,-23.7%,x,-15.1%,18.9µM*,x,x
CC(=Nc1ccccc1N)c1c(C)cc(=O)n(O)c1O,9.5%,x,u,x,x,x
COc1ccc(C)cc1Nc1n[n+](-c2ccccc2)c(-c2ccc(N(C)C)cc2)s1,3.5%,x,20µM*,4.5%,x,x
C=Cc1ccc(CSc2nc(-c3ccccc3C)nc3c2Cc2c(CO)cnc(C)c2O3)cc1,3.6%,0.1%,x,x,-2.2%,-7.0%
Cc1ccc(NC(=O)c2ccc(S(=O)(=O)N(C)c3ccccc3)cc2)cc1S(=O)(=O)N1CCOCC1,8.4%,x,x,-1.1%,x,x
CCc1ccc(CN2CCC(C(=O)Nc3ccc(Oc4ccccc4)nc3)CC2)o1,-6.2%,x,6.5%,-5.9%,x,x

# Screens as filed in PubChem.
